Compound activity as filed in PubChem BioAssay.
Hits are enriched below; roughly 12% of the tested compounds scored in any of these assays.
TDP1 block: inhibitors of human tyrosyl-DNA phosphodiesterase TDP1 | AID 485290 | Potency, µM (top dose mostly 130 µM), for inactives: at the top dose activity change, negative = inhibition, hits mostly inhibitors | Q9NUW8 | actives 0.28% (n = 350,000) | recombinant TDP1, AlphaScreen DNA substrate cleavage; further: on the % scale 0 is the no-effect control and ±100 the full control effect; nearly all actives have a fitted effect of over 40% in size
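Recombinant E. coli-expressed Tdp1 (1 nM) preincubated with compound 15 min at RT, then 5'-biotin/3'-phosphotyrosine-FITC DNA substrate (15 nM) added for 5 min. AlphaScreen beads (10 ug/ml) added, 10 min RT; tyrosine-FITC cleavage read as signal loss.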
BAZ2B inh: blocks human BAZ2B; Potency, µM (doses to about 114 µM), for the others: at the highest dose activity change, negative = inhibition, most hits filed as inhibitors; AlphaScreen BAZ2B-H3K14Ac peptide displacement; actives 4.4% (n = 360,000); AID 504333; further: on the % scale 0 is the no-effect control and ±100 the full control effect; nearly all actives have a fitted effect of over 60% in size
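AlphaScreen displacement: compounds (up to 110uM) incubated 30 min at room temperature with a preformed 50 nM BAZ2B/50 nM biotinylated H3K14Ac peptide complex in PBS pH 7.4 with Tween-20. Donor and acceptor beads at 10 ug/mL final added, 20 min light-protected before reading.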
JMJD2A Tudor inh: JMJD2A Tudor domain (human) inhibition. O75164. AlphaScreen JMJD2A-Tudor / H3K4me3 peptide binding. Potency, µM (top dose mostly 114 µM), for inactives: top-dose activity change, negative = inhibition, actives largely listed as inhibitors. actives 4.4% (n = 390,000). AID 504339; further: on the % scale 0 is the no-effect control and ±100 the full control effect; nearly all actives have a fitted effect of over 50% in size
HP1b binding inh: inhibitors of HP1-beta chromodomain binding to methylated histone tails | actives 0.56% (n = 390,000) | AID 540317 | AlphaScreen HP1-beta / biotin-H3K9me3 peptide binding | Potency, µM (top dose mostly 114 µM), for inactives: at the top dose activity change, negative = inhibition, actives largely listed as inhibitors; further: nearly all actives have a fitted effect of over 70% in size
Target sequence (P83916 whole entry, looked up): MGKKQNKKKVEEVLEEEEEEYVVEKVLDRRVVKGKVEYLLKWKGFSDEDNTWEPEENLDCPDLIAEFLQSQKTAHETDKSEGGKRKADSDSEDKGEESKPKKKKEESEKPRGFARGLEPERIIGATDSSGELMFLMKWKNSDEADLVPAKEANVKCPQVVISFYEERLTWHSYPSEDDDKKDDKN
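HP1-beta protein (50 nM final) preincubated 30 min at room temperature with biotinylated H3(1-18)K9me3 peptide (50 nM) in PBS pH 7.4, 0.01% Tween-20, then compound added for 30 min. AlphaScreen streptavidin donor/nickel chelate acceptor beads (10 ug/mL final), 30 min dark, luminescence read.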
G9a inh: G9a (human) methyltransferase inhibition; Q96KQ7; G9a H3K9 monomethylation, AlphaScreen, 2 h; Potency, µM (titrated, usually from 102 µM), for the others: at the highest dose activity, negative = inhibition, hits mostly inhibitors; actives 8.8% (n = 350,000); further: on the % scale 0 is the no-effect control and ±100 the full control effect; nearly all actives have a fitted effect of over 75% in size
Target sequence (Q96KQ7 913-1193 limits assumed): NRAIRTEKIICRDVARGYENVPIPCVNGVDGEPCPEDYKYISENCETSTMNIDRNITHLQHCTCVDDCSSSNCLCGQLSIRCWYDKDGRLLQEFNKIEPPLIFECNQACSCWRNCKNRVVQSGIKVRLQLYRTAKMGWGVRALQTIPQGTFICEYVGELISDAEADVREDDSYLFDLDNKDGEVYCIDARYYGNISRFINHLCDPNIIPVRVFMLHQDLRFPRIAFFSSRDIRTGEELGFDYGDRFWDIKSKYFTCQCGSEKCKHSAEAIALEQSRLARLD
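Enzyme 20 nM + cpd, 15 min RT; add b-H3K9 pep 500 nM / SAM 20 uM; 2 h RT; anti-H3K9me1 Ab 0.5 ug/mL + SA donor / anti-rabbit acceptor beads 20 ug/mL each, 10 min; AlphaScreen read.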
Sfp inh: inhibitors of Bacillus subtilis Sfp phosphopantetheinyl transferase | Q9F4F7 | Biochemical Sfp PPTase activity, qHTS | Potency, µM, for the others: largest response in the series, negative = inhibition, hits mostly inhibitors | actives 3.5% (n = 310,000);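 further: the enzyme is Sfp with the accession as filed and its product quenches rhodamine fluorescence; 0% = enzyme reaction without inhibitor and -100% = no enzyme wells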
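Fluorescence-quenching assay with 15 nM Sfp, 5 uM rhodamine-CoA and 12.5 uM BHQ-2-labelled ybbR peptide in pH 7.6 Hepes/MgCl2 buffer. Enzyme was pre-incubated with compound for 15 min at room temperature. Rate was taken from the 30-min fluorescence change (525/598 nm).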
* marks the source's active call; other numbers are inactive results; ? = inconclusive; · = no result given; ! = not active in a repeat; [ ] = remark or other dose. The call rests on the fitted dose curve; in most records, active means well fitted curve in the direction sought with a large enough effect; inconclusive means small, poorly fitted or top-dose-only effect, or another doubt; inactive means no such curve, though single readings can be large; an effect the other way counts as inactive or inconclusive. Potency means the concentration at half of the fitted maximal effect.

SMILES	TDP1 block	BAZ2B inh	JMJD2A Tudor inh	HP1b binding inh	G9a inh	Sfp inh
Cc1cc(=O)n(-c2ccccc2)n1C	1%	·	-14%	24%	17%[21.5 µM]	12%
[N-]=[N+]=CC(=O)OC[C@H](N)C(=O)O	6%	4%	32µM*	29%	15%	-2%
CCc1ccc(CNCCc2ccc(F)cc2)cc1	3%	27%	2%	27%	-2%[59 µM]	?
COc1ccc(CCNCc2ccc(Br)cc2)cc1OC	·	50µM*	20µM*	?	-17%	-21%
CCCCCC[C@H]1C(=O)O[C@H](C)[C@H](NC(=O)c2cccc(NC=O)c2O)C(=O)O[C@@H](C)[C@@H]1OC(=O)CC(C)C	21%[56.1 µM]	·	·	·	·	10%
CCN1CCN(c2ccc(N)cc2C)CC1	4%	?	?	-14%	32µM*	14%
CN(C)c1ccc(N)cc1	26%	·	·	·	·	·
COc1ccc(C(=O)C(C)(C)NO)cc1	-4%	?	50µM*	?	?	-6%
COC(=O)C1=C(c2ccc(OCc3ccccc3)cc2)C[C@@H]2CC[C@H]1N2C(=O)NCc1ccc(N(C)C)cc1	10%	8.9µM*	?	42%	9%[2.33 µM]	·
CC[C@@]1(O)C(=O)OCc2c1cc1n(c2=O)-c2cc3ccccc3nc2C1	4%	·	·	·	23%[59 µM]	1%
CN1CCN(c2ncc3ncc(=O)n(C)c3n2)CC1	·	·	·	·	-3%[0.501 µM]	-9%
C/C=C/C/C=C/CCC(=O)[C@H]1O[C@H]1C(N)=O	7%	·	·	·	?	7%
CN1C2CCC1/C(=C/c1ccccn1)C(=O)/C2=C\c1ccccn1	13%	-24%	79µM*	-3%	?	?
C[C@H](NC(=O)[C@@H](N)Cc1ccc(O)cc1)C(=O)NCC(=O)N(C)[C@@H](Cc1ccccc1)C(=O)N[C@H](CO)CCS(C)=O (stereo partly specified)	4%	·	·	·	21%[59 µM]	-2%
CCOC(=O)C1CCCN(Cc2ccc(-c3ccccc3)cc2)C1 (stereo unspecified)	·	?	28µM*	-27%	·	?
Clc1cccc(N2CCNCC2)c1Cl	-7%[56.1 µM]	-1%	-2%	30%	3%[59 µM]	16%
COc1ccc2[nH]cc(C(=O)CN(C)C)c2c1	·	·	-21%	24%	·	·
COc1ccc2c(c1)NP(=S)(Oc1ccccc1)N2 (stereo unspecified)	2%	?	?	?	7.1µM*	32µM*
COc1ccc(-c2noc(=O)n2Cc2cc(C)ccc2C)cc1	3%	-20%	42%	56%	-3%	13%
O=C(O)[C@@H]1CSC(c2cccnc2)N1 (stereo partly specified)	2%	·	·	·	·	40µM*
CC(C)n1c(=O)c(C=Nc2ccc(S(N)(=O)=O)cc2)c(O)n(Cc2ccco2)c1=O	4%	?	-21%	2%	?	16%
C#C[C@]1(O)CC[C@H]2[C@@H]3CCC4=CC(=O)CC[C@]4(C)[C@H]3CC[C@@]21C	6%	-9%	-5%	44%	?	-8%
C[C@@H](N)[C@@H](O)c1ccc(O)c(O)c1	?	·	·	·	2µM*	56µM*
O=C(Cc1ccccc1)N1CCN(Cc2ccc(Cl)cc2)CC1	·	·	10µM*	?	·	·
O=c1[nH]c(=S)[nH]c(O)c1N=Nc1cccc(S(=O)(=O)N2CCOCC2)c1	-1%	-22%	-13%	21%	50µM*	-9%
CC/C(=N\Nc1ccccc1)c1c(O)n(-c2ccc(OC)cc2)c(=O)[nH]c1=O	10%	-20%	-14%	12%	40µM*	?
OCCCc1ccc(O)c(O)c1	-9%	-14%	40µM*	?	-122%[59 µM]	50µM*
O=C(C1CC(c2ccccc2O)=NO1)N1CCC2(CC1)OCCO2 (stereo unspecified)	3%	-8%	14µM*	12%	50µM*	3%
